The source of these data is PubChem BioAssay.

Assay [1] deals with Wnt5a (protein binding on small-molecule microarray). In words: Wnt5a binders on small-molecule microarray, primary screen, biophysical, 635/667 nm fluorescence (AID 1142).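 Further: fluorescence read at 667 nm with signal to noise per printed feature.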 To be noted: 635 nm fluorescence, higher = more signal.
Assay [2] can be described thus: cell viability in Huh7 cells, primary screen, cytotoxicity control for HCV replication inhibitor project, CellTiter-Glo luminescence, basal, 48 h (AID 1143).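 Further: Huh7 hepatoma cells carrying a hepatitis C replication reporter with no stimulus; test concentration not given here.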 To be noted: Huh7 HCV replicon, higher = more signal, called active from +8 up or from −8 down. For orientation: In ATP-based viability assays light output follows the ATP content of the culture.
Assay [3] in a line: P. aeruginosa biofilm formation inhibitors, primary screen, PAO1 strain, BacTiter-Glo luminescence, LB-PBS (AID 1144). The settings on record: 12 h, higher = more signal.
Assay [4] is described as follows: CREB reporter modulators without forskolin, primary screen, cell-based, PC12, CRE-LacZ reporter, unstimulated (AID 1145). The settings on record: no forskolin, luminescence, 4.5 h, higher = more signal, called active from +8 up or from −8 down.
Assay [5] is described as follows: CREB reporter modulators under forskolin, primary screen, cell-based, PC12, CRE-LacZ reporter, forskolin-stimulated (AID 1146).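 Further: PC12 cells with 6xCRE LacZ reporter stimulated by forskolin 10 µM; beta-galactosidase reporter signal reflecting CREB driven transcription.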 The settings on record: luminescence, 4.5 h, higher = more signal, called active from +8 up or from −8 down.
In assay [6] the target is Streptavidin (Streptomyces avidinii) (UniProt P22629). The experiment in a line: streptavidin binders on small-molecule microarray, primary screen, artefact control for SMM compound annotation, biophysical, 635/667 nm fluorescence (AID 1147).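 Further: signal reflects streptavidin binding to arrayed compounds as a control protein.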 The settings on record: streptavidin binding, higher = more signal.
The nature of assay [7]: small-molecule binders of probe aInhba, primary screen, biochemical, small-molecule microarray, 635/667 nm fluorescence (AID 1148).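 Further: score merges 667nm spot fluorescence with signal-to-noise for antibody binding to printed compounds.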 To be noted: higher = more signal.
The target of assay [8] is Torsin-1A (Homo sapiens) (UniProt O14656). The experiment in a line: torsin A binders from cell lysate, primary screen, small-molecule microarray, wild-type, 635/667 nm (AID 1149). The settings on record: COS7 hTOR1A-WT lysate, 635 nm fluorescence, higher = more signal.
For assay [9] the target is unchanged. The experiment in a line: small-molecule binders of mutant TOR1A in lysate, primary screen, cell lysate, small-molecule microarray, COS7 lysate, 635/667 nm fluorescence (AID 1150).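 Further: score pools 667 nm emission and signal to noise measuring lysate protein binding.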 To be noted: COS7 hTOR1A mutant lysate, 635 nm fluorescence, higher = more signal.
Assay [10] deals with Sonic hedgehog protein (Shh). The experiment in a line: small-molecule binders of Shh protein, primary screen, biochemical, small-molecule microarray, 635/667 nm fluorescence (AID 1151).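 Further: Shh protein binding to compounds spotted on small-molecule microarray slides; score combines spot fluorescence intensity with signal-to-noise across triplicate slides.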 The settings on record: small-molecule microarray binding, 635 nm fluorescence; higher = more signal.
Assay [11] can be described thus: E. coli DRC41 culture turbidity changes, primary screen, E. coli filamentation inducer project, strain DRC41, OD650, 48 h (AID 1152).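 Further: E. coli MC1000 strain DRC41 lacking acrAB efflux pump and sulA.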 The settings on record: E. coli DRC41 (acrAB sulA), higher = more signal, called active from +8 up or from −8 down.
The nature of assay [12]: small-molecule binders of probe aLefty1, primary screen, biochemical, small-molecule microarray, 635/667 nm fluorescence (AID 1153).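 Further: score merges spot fluorescence with signal-to-noise ratio from the scanned slide images.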 To be noted: higher = more signal.
Assay [13] can be described thus: PSAC antagonists in infected red cells, primary screen, cell-based, P. falciparum Indochina, OD700, 1 h (AID 1154). To be noted: P. falciparum Indochina infected RBC osmotic lysis, higher = more signal, called active from +8 up or from −8 down.
Assay [14] in a line: PSAC antagonists in infected red cells, primary screen, cell-based, P. falciparum Indochina, OD700, 2 h (AID 1155).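 Further: lysis reports solute entry through the parasite surface anion channel PSAC; channel blockers reduce lysis of infected cells.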 The settings on record: P. falciparum Indochina infected erythrocytes, osmotic lysis OD700; higher = more signal, called active from +8 up or from −8 down.
Assay [15] is described as follows: osmotic lysis modulators in infected erythrocytes, primary screen, PSAC antagonist project, cell-based, P. falciparum Indochina, OD700, 3 h (AID 1156). The settings on record: higher = more signal, called active from +8 up or from −8 down.
A short description of assay [16]: PSAC antagonists in infected red cells, primary screen, cell-based, P. falciparum Indochina, OD700, 18 h (AID 1157). The settings on record: P. falciparum Indochina infected erythrocytes, osmotic lysis OD700, 18 h; higher = more signal, called active from +8 up or from −8 down.
Assay [17] is described as follows: modulators of S6 phosphorylation in cells, primary screen, cell-based, A549, cytoblot, luminescence, serum-stimulated (AID 1158).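 Further: serum-stimulated A549 lung adenocarcinoma cells; signal is phosphorylated S6 detected by cytoblot immunostaining with HRP secondary.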 The settings on record: A549 phospho-S6 cytoblot, 5 h, higher = more signal.
Assay [18] concerns the target NADPH oxidase 2 (Homo sapiens) (UniProt P04839). In words: NOX2-dependent H2O2 signal modulators, primary screen, NOX inhibitor project, cell-based, HEK293-NOX2, PMA-stimulated, Amplex Red fluorescence (AID 1159). Further: test concentration not given here. The settings on record: 45 min, higher = more signal, called active from +8 up or from −8 down.
For assay [19], the target named is NADPH oxidase 4 (Homo sapiens) (UniProt Q9NPH5). The experiment in a line: NOX4-dependent H2O2 signal modulators, primary screen, NOX inhibitor project, cell-based, HEK293-NOX4, tetracycline-induced, Amplex Red fluorescence (AID 1160). To be noted: 45 min, higher = more signal, called active from +8 up or from −8 down.
Assay [20] has as its target NADPH oxidase 5 (Homo sapiens) (UniProt Q96PH1). In words: NOX5-dependent H2O2 signal modulators, primary screen, NOX inhibitor project, cell-based, HEK293-NOX5, Amplex Red fluorescence (AID 1161). To be noted: HEK293-NOX5, ionomycin, 45 min, higher = more signal.

Molecules are shown by their SMILES. Calls of active or inactive are those of the source. Unless noted, how the calls were made is not given here.

NADPH oxidase 5 (Homo sapiens), sequence (Q96PH1 whole entry, looked up): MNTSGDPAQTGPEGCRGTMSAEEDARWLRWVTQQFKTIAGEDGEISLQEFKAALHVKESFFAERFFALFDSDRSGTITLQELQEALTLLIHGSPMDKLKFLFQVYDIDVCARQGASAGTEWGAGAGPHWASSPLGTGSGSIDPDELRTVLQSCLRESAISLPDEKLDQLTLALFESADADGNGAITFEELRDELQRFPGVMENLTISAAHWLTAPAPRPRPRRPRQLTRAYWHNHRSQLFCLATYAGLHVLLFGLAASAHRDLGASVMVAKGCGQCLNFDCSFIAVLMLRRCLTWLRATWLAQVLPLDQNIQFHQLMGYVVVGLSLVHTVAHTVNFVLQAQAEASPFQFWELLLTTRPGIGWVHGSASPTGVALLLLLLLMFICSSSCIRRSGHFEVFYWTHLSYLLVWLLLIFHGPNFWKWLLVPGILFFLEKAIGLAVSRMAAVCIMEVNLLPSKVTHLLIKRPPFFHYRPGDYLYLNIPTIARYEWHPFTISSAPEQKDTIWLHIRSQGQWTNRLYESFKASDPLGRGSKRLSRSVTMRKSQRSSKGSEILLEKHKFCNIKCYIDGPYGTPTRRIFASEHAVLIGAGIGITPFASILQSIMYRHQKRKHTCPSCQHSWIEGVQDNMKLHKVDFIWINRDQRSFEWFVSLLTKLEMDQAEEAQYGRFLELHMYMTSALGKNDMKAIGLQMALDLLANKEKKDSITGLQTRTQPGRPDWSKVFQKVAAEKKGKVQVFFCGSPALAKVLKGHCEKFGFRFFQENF
NADPH oxidase 2 (Homo sapiens), sequence (P04839 whole entry, looked up): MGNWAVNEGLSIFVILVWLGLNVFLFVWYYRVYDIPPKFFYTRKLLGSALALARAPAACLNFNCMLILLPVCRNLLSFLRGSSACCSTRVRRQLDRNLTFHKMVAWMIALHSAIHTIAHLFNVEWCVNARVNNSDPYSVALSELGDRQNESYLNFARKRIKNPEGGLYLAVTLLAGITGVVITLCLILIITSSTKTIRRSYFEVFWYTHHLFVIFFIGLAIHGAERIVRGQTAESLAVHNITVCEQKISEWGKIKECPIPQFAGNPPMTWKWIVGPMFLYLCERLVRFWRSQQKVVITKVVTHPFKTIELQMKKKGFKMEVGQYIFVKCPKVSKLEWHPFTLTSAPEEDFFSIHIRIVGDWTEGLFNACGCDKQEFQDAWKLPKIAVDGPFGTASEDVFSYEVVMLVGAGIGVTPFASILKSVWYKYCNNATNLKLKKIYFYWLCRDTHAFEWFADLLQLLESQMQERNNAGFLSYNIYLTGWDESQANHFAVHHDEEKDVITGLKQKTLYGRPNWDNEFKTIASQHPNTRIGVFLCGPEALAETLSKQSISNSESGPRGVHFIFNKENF
Streptavidin (Streptomyces avidinii), sequence (P22629 whole entry, looked up): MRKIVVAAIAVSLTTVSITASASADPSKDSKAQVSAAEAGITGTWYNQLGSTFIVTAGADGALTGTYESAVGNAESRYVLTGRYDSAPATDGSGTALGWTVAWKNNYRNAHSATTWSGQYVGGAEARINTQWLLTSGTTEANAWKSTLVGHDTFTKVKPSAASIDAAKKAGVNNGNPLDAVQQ
Torsin-1A (Homo sapiens), sequence (O14656 whole entry, looked up): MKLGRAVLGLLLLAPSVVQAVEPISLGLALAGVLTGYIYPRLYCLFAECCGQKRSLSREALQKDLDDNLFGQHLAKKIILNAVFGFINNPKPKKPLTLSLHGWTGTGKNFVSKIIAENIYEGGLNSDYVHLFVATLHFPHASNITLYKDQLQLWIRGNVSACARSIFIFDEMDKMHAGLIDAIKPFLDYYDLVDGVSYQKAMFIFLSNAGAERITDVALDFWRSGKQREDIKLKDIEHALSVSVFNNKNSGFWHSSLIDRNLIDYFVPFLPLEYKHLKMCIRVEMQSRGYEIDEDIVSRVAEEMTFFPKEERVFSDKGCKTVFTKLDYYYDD
NADPH oxidase 4 (Homo sapiens), sequence (Q9NPH5 whole entry, looked up): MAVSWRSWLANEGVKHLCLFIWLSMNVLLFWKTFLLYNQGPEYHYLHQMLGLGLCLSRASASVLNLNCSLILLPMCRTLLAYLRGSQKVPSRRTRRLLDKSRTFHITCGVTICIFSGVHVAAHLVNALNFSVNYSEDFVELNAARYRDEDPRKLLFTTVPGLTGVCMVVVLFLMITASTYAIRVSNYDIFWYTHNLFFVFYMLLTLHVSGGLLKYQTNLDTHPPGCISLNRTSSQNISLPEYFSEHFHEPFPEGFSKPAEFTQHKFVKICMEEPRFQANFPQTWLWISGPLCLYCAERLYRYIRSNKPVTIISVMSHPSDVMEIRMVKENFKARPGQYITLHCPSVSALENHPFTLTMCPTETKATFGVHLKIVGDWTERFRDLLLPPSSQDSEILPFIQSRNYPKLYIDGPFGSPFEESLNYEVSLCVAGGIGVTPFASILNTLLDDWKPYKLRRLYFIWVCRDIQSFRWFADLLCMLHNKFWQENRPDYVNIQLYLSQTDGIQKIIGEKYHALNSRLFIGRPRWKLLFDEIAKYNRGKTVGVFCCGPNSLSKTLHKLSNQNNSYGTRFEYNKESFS

As for `COC(=O)[C@]1(Cc2ccccc2N=[N+]=[N-])N=C(c2ccc(OCCCO)cc2)O[C@@H]1c1ccccc1CN=[N+]=[N-]`, the composite z-score was determined as 0.65 in [1]; 0.127 in assay [6]; 0.122 in [7]; 1.12 in the assay with Torsin-1A (Homo sapiens) [8]; 0.085 with Torsin-1A (Homo sapiens) [9]; 0.754 in assay [10]. The composite z-score in assay [12] was -0.0012. Further, the z-score was -3.74 (inactive) in [2]; -0.923 (inactive) in assay [3]; -0.137 (inactive) in [4]; 0.0992 (inactive) in assay [5]; -1.01 (inactive) in assay [11]; 22.2 (active) in assay [13]. Moreover, the z-score in [14] was 9.37 (active); in [15], -0.732 (inactive); in assay [16], 2.26 (inactive); in assay [17] it was 0.76; in assay [18], -2.97 (inactive); in [19] it was 0.167 (inactive). In [20], the z-score was -2.43.

Take `C=C(C(=O)CC[C@@H](OC(=O)c1cccnc1)c1cccc(OCCO)c1)C(C)C`: the composite z-score in assay [1] is 0.222; in assay [6] it was -0.0835; in [7] it was -0.0736; with Torsin-1A (Homo sapiens) [8] it was -0.0348; in the assay with Torsin-1A (Homo sapiens) [9], -0.234; in assay [10] it was 1.72. The composite z-score in [12] was -0.309. Besides, the z-score is -2.97 (inactive) in assay [2]; -0.372 (inactive) in assay [3]; 1.67 (inactive) in assay [4]; -1.24 (inactive) in [5]; 1.35 (inactive) in assay [11]; 13.8 (active) in [13]. Further, the z-score was 0.717 (inactive) in [14]; -0.204 (inactive) in assay [15]; -1.02 (inactive) in assay [16]; 0.62 in assay [17]; -0.967 (inactive) in assay [18]; -0.193 (inactive) in assay [19]. Also, the z-score in assay [20] was -1.84.

`COC(=O)[C@H](Cc1ccccc1)N1CC(C)(OC)O[C@@H](Cc2ccccc2)[C@H]1/C=C/C1CC1` (stereo not given in full): the composite z-score was -0.0712 in assay [1]; 0.0404 in [6]; -0.0762 in [7]; 0.256 with Torsin-1A (Homo sapiens) [8]; 0.269 with Torsin-1A (Homo sapiens) [9]; 0.0034 in [10]. Further, the composite z-score in [12] is -0.147. Also, the z-score in assay [2] was -0.628 (inactive); in assay [3], 0.664 (inactive); in assay [4], 4.13 (inactive); in assay [5], 1.12 (inactive); in assay [11], 0.286 (inactive); in assay [13], 1.92 (inactive). Also, the z-score was 0.0937 (inactive) in assay [14]; -0.774 (inactive) in assay [15]; 0.281 (inactive) in assay [16]; -0.105 in assay [17]; -4.36 (inactive) in assay [18]; -0.147 (inactive) in assay [19]. The z-score in assay [20] is -0.141.

On to `C[C@]1(C(=O)O)c2ccccc2C(=O)N(Cc2cc(C(F)(F)F)cc(C(F)(F)F)c2)[C@H]1c1ccc(CO)cc1`, for which the composite z-score in assay [1] is 0.0785; in [6], 1.41; in assay [7], 0.0227; in the assay with Torsin-1A (Homo sapiens) [8] it was -0.652; with Torsin-1A (Homo sapiens) [9] it was -0.113; in assay [10] it was 1.64. Also, the composite z-score in assay [12] was -0.0479. In addition, the z-score in assay [2] is 0.104 (inactive); in assay [3], -0.518 (inactive); in assay [4] it was 0.531 (inactive); in assay [5] it was 0.165 (inactive); in [11], -0.485 (inactive); in assay [13], 1.8 (inactive). For the same molecule, the z-score in assay [14] is 0.168 (inactive); in [15], -0.173 (inactive); in assay [16], 0.157 (inactive); in [17], -0.0892; in assay [18] it was 0.803 (inactive); in [19], 0.0284 (inactive). The z-score in assay [20] is -0.714.

Take `COc1ccc(CCNC(=O)[C@@H]2c3ccccc3C(=O)N(Cc3cc(F)cc(C(F)(F)F)c3)[C@H]2c2ccc(CO)cc2)cc1`: the composite z-score in assay [1] turned out to be 0.0093; in [6], 0.234; in assay [7], 0.396; with Torsin-1A (Homo sapiens) [8], 0.642; in the assay with Torsin-1A (Homo sapiens) [9], 0.478; in assay [10], 0.618. The molecule further had a composite z-score in assay [12] of 0.659. The z-score in [2] was -0.489 (inactive); in assay [3], 0.869 (inactive); in [4] it was 0.585 (inactive); in assay [5], -1.11 (inactive); in [11], 0.799 (inactive); in assay [13], 3.5 (inactive). For the same molecule, the z-score in [14] was 0.69 (inactive); in assay [15], 0.563 (inactive); in [16] it was 0.0614 (inactive); in assay [17] it was -0.155; in assay [18], -2.4 (inactive); in assay [19], -0.0983 (inactive). Besides, the z-score in [20] is -2.21.
